Test results from PubChem BioAssay AID485317 (Broad Institute, 2010).
The campaign covered roughly 290,000 compounds. About 11,000 (3.8%) were called active. The list comes from a sample in which actives are over-represented; it also holds similar structures and randomly drawn compounds. Unmarked numbers belong to inactive results.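 How the source made its calls: active means mean replicate inhibition above about 79%, with every replicate also reaching it (limit read from the data); inconclusive means only one of the two criteria met; inactive means mean below limit and not every replicate reaching it.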

Each compound was assayed against FAD-linked sulfhydryl oxidase ALR (Homo sapiens) (UniProt P55789) (assay: inhibitors of human ALR sulfhydryl oxidase, primary screen, biochemical, H2O2 detection, HRP-luminol luminescence, single point (AID 485317)). Settings: purified ALR, DTT oxidation, active compounds read high, concentration not given here.
FAD-linked sulfhydryl oxidase ALR (Homo sapiens), sequence (P55789 whole entry, looked up): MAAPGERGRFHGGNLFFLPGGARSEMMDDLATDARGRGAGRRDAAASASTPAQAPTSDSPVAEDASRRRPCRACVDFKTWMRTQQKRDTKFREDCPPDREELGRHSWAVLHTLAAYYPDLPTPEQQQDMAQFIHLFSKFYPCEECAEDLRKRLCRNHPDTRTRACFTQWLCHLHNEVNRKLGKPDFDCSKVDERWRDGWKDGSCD
Compound Cc1cc(NC(=O)COC(=O)/C=C/c2ccc(C)o2)no1 has an inhibition of -2.34%.
COc1ccc(C)cc1NC(=O)Nc1ccccc1SC showed an inhibition of -2.74%.
COc1ccc(S(=O)(=O)NC(C)C(=O)Nc2cccc([N+](=O)[O-])c2)cc1 (stereo not drawn) was tested, and the inhibition was 3.92%.
For Cc1nn(C)c(C)c1Sc1ccccc1N, the inhibition was 99.2% (active).
Cc1nnc(SCC(=O)N2CCOCC2)[nH]c1=O gave an inhibition of 3.8%.
In the case of CCC(C)Cn1c(O)cc2nn(-c3nc4ccccc4s3)c(=O)c-2c1C (stereo not drawn), the inhibition is reported as 98.9% (active).
For Cc1ccc(CCC(=O)Nc2ncc(Cc3cc(Cl)ccc3Cl)s2)o1, the inhibition was 53.6%.
Compound CCCCn1c(N)c(N(CCOC)C(=O)COc2c(C)cccc2C)c(=O)[nH]c1=O has an inhibition of -2.66%.
Compound O=C(NCC1CCCO1)c1cc(-c2ccccc2)nc2ccccc12 (stereo not drawn) has an inhibition of -3.93%.
With CCN(CC)CCn1c2c(c(SCC(=O)Nc3ccc(C(C)C)cc3)nc1=O)CCC2 the inhibition was -219%.
Cc1cccc(C(=O)N2CCCC(Nc3ccc(C(C)C)cc3)C2)n1 (stereo not drawn) was tested, and the inhibition was 97.8% (active).
In the case of CCOC(=O)c1sc(=NC(=O)c2ccc(Br)cc2)n(C)c1C, the inhibition is reported as -3.96%.
With CCN(CC(=O)Nc1ccc(NC(C)=O)cc1)C(=O)CSC(=S)N1CCCC1 the inhibition was -0.0599%.
With CC1CCc2sc(C(=O)NCC(c3ccco3)N3CCCCC3)cc2C1 (stereo not drawn) the inhibition was -3.3%.
O=C(O)CCC(=O)N(Cc1ccccc1)Cc1ccccc1 showed an inhibition of -2.42%.
In the case of COc1cc2cc(C(=O)N/N=C/c3cccc(OC)c3OC)[nH]c2cc1OC, the inhibition is reported as 15.9%.
CCc1ccc2c(c1)C1(NN=C(c3ccccc3)S1)C(=O)N2 (stereo not drawn) gave an inhibition of 33.8%.
With CC(C)n1ncc2c(C(=O)NCc3ccccc3CN(C)C)cc(C3CC3)nc21 the inhibition was -20.5%.
CCOc1ccc(/C=C/C(=O)OCC(=O)c2ccccc2OC)cc1OC was tested, and the inhibition was 1.49%.
COC(=O)[C@@]12CCCN1[C@H](c1ccc(-c3ccc(F)cc3)c(OC)c1)[C@H]1C(=O)N(C)C(=O)[C@H]12 was tested, and the inhibition was -0.553%.
CCN(CCCNC(=O)CCn1c(=O)[nH]c2ccsc2c1=O)c1ccccc1 was tested, and the inhibition was 99.3% (active).
With O=C(N/C(=C\c1ccc(F)cc1)C(=O)N1CCCCCC1)c1ccccc1 the inhibition was 39.9%.
In the case of COc1ccc2oc(-c3cccc(NC(=O)CSc4ccc(Cl)cc4)c3)nc2c1, the inhibition is reported as -8.13%.
In the case of COc1ccc(C(=O)NCc2nnc(SCC(=O)Nc3cccc(OC)c3)o2)cc1, the inhibition is reported as -14.1%.
CCCCNC(=S)NNC(=O)c1cc(C)on1 gave an inhibition of 55.3%.
COc1ccc2sc(N(CCCN(C)C)C(=O)c3ccc(S(=O)(=O)N(C)C4CCCCC4)cc3)nc2c1 gave an inhibition of -5.65%.
Compound COc1ccc(S(=O)(=O)N2CCN(CC(=O)N3CCOCC3)CC2)cc1OC has an inhibition of -0.297%.
For Cc1ccc(-c2nc(C)sc2CC(=O)O)cc1, the inhibition was 99.3% (active).
O=C(c1cc(-c2ccco2)nc2ccccc12)N(Cc1nnc(-c2ccc(Cl)cc2)o1)C1CC1 showed an inhibition of 2.44%.
With COc1cccc(N2CCN(C(=O)C3CCCN(S(=O)(=O)c4cnc[nH]4)C3)CC2)c1 (stereo not drawn) the inhibition was 98.9% (active).
Compound CCCCn1c(N)c(N(CCC(C)C)C(=O)CC2OC(=O)c3ccccc32)c(=O)[nH]c1=O (stereo not drawn) has an inhibition of -12.6%.
In the case of CCCCN1C(=O)/C(=C2/Sc3ccc(Cl)cc3N2CC)SC1=S, the inhibition is reported as -23.2%.
With Cc1ccc(Nc2nc(-c3ccc(O)cc3O)cs2)nc1 the inhibition was 98.8% (active).
Cc1nc(C)c(-c2csc(NCCc3ccccc3)n2)s1 showed an inhibition of 24%.
In the case of O=C(Cn1nnc(-c2ccccc2)n1)NC(=O)NC1CCCC1, the inhibition is reported as -9.99%.
In the case of NS(=O)(=O)c1ccc(NC2=CC(c3ccc(F)cc3)N(c3ccc(S(N)(=O)=O)cc3)C2=O)cc1 (stereo not drawn), the inhibition is reported as 97.6% (active).
Compound Cc1ccc(-c2n[nH]c(=S)n2/N=C/c2cc3c(cc2[N+](=O)[O-])OCO3)cc1 has an inhibition of -5.58%.
Compound Cc1ccc2nc(/C(C#N)=C\c3ccc(OC(=O)c4cccs4)cc3)[nH]c2c1 has an inhibition of -13.7%.
Oc1ccc(-c2onc3ccc(Cl)cc23)cc1 was tested, and the inhibition was 81% (active).
With CN(C)CCn1c2c(c(SCC(=O)NCc3ccccc3)nc1=O)CCC2 the inhibition was -45.9%.
In the case of CC(C)C[C@@H](N)c1nnc(SCC(=O)c2ccc(Cl)cc2)o1, the inhibition is reported as 98.5% (active).
With Cc1c(C(=O)Nc2cccc(S(=O)(=O)N3CCOCC3)c2)oc2ccccc12 the inhibition was -6.82%.
With CCCCNC(=O)N(O)C1N(/N=C/c2ccc(N(C)C)cc2)C(=S)SC1(C)C (stereo not drawn) the inhibition was 98.8% (active).
O=C(CNC(=O)c1cccnc1)N/N=C/c1cccnc1 gave an inhibition of -3.02%.
With CCCCCCc1ccc(O)cc1O the inhibition was 84.4% (active).
Compound O=C(COc1ccc(F)cc1Br)NCC1COc2ccccc2O1 (stereo not drawn) has an inhibition of -3.27%.
Compound COc1ccc(C(=O)COC(=O)C(O)c2ccccc2)c(OC)c1 (stereo not drawn) has an inhibition of -0.55%.
Work on COc1cccc(NC(=O)CC(c2ccc(OC(C)C)cc2)c2ccccc2OC)c1 (stereo not drawn) yielded an inhibition of 1.22%.
Compound Cc1cc(-c2nnc(SCC(=O)Nc3ccc(F)cc3)n2N)n[nH]1 has an inhibition of -1.02%.
Cc1cc(-c2cccs2)nc(-n2cccc2)n1 was tested, and the inhibition was 23.5%.
For Cc1cc(NC(=O)CSc2nc(=O)cc(N)n2-c2ccc(F)cc2)no1, the inhibition was -1.5%.
In the case of CCN(CC(=O)Nc1cc(Cl)ccc1C)C(=O)Cn1c(=O)cnc2ccccc21, the inhibition is reported as 0.937%.
C=CC(COCc1ccccc1)N(CC(=O)OC)S(=O)(=O)c1cc(Br)ccc1OC (stereo not drawn) was tested, and the inhibition was -15.6%.
With Cc1cc(N=Nc2ccc3ccccc3c2)ccc1O the inhibition was 86% (active).
Compound Cn1cccc1C(=O)OCC(=O)c1ccc(Br)s1 has an inhibition of 0.737%.
In the case of COC(=O)C1=C(C)NC(=O)CC1c1ccccc1OC (stereo not drawn), the inhibition is reported as -0.32%.
O=c1oc2ccc(C#CC3(O)CCCCC3)cc2cc1-n1cc(-c2ccsc2)nn1 gave an inhibition of -6.77%.
In the case of CCOc1ncccc1C(=O)OCc1cn2cc(Cl)ccc2n1, the inhibition is reported as -2.41%.
In the case of CC(=O)Nc1ccc(-c2csc(NC=C3C(=O)OC(C)(C)OC3=O)n2)cc1, the inhibition is reported as 98.2% (active).
With COc1ccccc1C(c1nnnn1CC1CCCO1)N1CCN(c2ccccc2)CC1 (stereo not drawn) the inhibition was 90.9% (active).
CCCN1CCN(CCCNC(=O)CN2C(=O)COc3ccccc32)CC1 gave an inhibition of -3.58%.
Cc1cc(N2CCOCC2)nc(-c2ccc(Br)cc2)n1 gave an inhibition of -3.64%.
For CCc1ccc(NC2Nc3cc(C)nn3S2)cc1 (stereo not drawn), the inhibition was 97.5% (active).
In the case of Cn1c(Cn2nnc3ccccc32)nnc1SCC(=O)c1ccccc1F, the inhibition is reported as 25.7%.
With Cn1c(Cc2cccc3ccccc23)nnc1SCC(=O)N1CCN(c2cccc(Cl)c2)CC1 the inhibition was -3.36%.
COC(=O)c1c(-c2ccsc2)oc2ccc(-c3cc(OC)c(OC)c(OC)c3)cc12 showed an inhibition of -1.82%.
For O=C(/C=C(O)/C=C/c1ccc(O)cc1)/C=C/c1ccc(O)cc1, the inhibition was -0.191%.
O=C1N[C@@H](Cc2ccccc2)C(=O)N2[C@H]1C[C@]1(Br)c3ccccc3N(S(=O)(=O)c3ccccc3)[C@H]21 was tested, and the inhibition was -12.1%.
For C=CCn1c(SCC(=O)Nc2ccc(NC(C)=O)cc2)nc2sc(C)c(C)c2c1=O, the inhibition was -2.72%.
Cc1ccc(-c2csc(NCCc3nc4cc(Cl)c(Cl)cc4n3CCOCCO)n2)cc1 gave an inhibition of -6.99%.
Cc1nnc(SCC(=O)N2CCN(c3ccccc3)CC2)n1-c1ccccc1 was tested, and the inhibition was 46.1%.
In the case of COc1ccc([C@H]2CC(=O)C=C(/C=C/c3ccccc3)C2)cc1, the inhibition is reported as 1.57%.
O=C1N[C@@H](Cc2ccccc2)C(=O)N2[C@@H]3N(S(=O)(=O)c4ccc(F)cc4)c4ccccc4[C@]3(Br)C[C@@H]12 was tested, and the inhibition was -1.43%.
Work on Cc1ccc(NC(=O)C2CCC(C(C)(C)C)CC2)cc1S(=O)(=O)N1CCOCC1 (stereo not drawn) yielded an inhibition of -0.467%.
In the case of Cc1onc(-c2ccccc2Cl)c1C(=O)N(Cc1ccc(N(C)C)cc1)C(C)C, the inhibition is reported as 9.74%.
In the case of CC(C)CC(CC(C)C)=NNC(=O)c1ccc(CSc2nncn2C)cc1, the inhibition is reported as 98.2% (active).
O=C(CSCC(=O)Nc1cccc([N+](=O)[O-])c1)Nc1ccccc1 showed an inhibition of -3.46%.
For CN1CCN(C(=O)/C(=C\c2cccs2)NC(=O)c2cccs2)CC1, the inhibition was 9.55%.
Work on Cc1ccc(S(=O)(=O)N2CCN(C(=O)CN3C(=O)NC(C)(c4ccc(Cl)cc4)C3=O)CC2)c(C)c1 (stereo not drawn) yielded an inhibition of -8.79%.
For Oc1ccc(N=Nc2nccs2)c(O)c1, the inhibition was 83.1% (active).
For CC(C)NC(=O)c1ccc(Sc2ccccc2)c([N+](=O)[O-])c1, the inhibition was 5.17%.
CN(CC(=O)Nc1ccc(OC(F)F)cc1)S(=O)(=O)/C=C/c1ccccc1 showed an inhibition of 0.776%.
In the case of CCCc1ccc(OCC(O)CN2CCN(CCO)CC2)cc1 (stereo not drawn), the inhibition is reported as -1.03%.
Compound Cc1ccnc(SCC(=O)Nc2cccc(S(=O)(=O)N3CCOCC3)c2)n1 has an inhibition of -3.28%.
In the case of CC1CN(C(=O)c2ccc([N+](=O)[O-])s2)CC(C)O1 (stereo not drawn), the inhibition is reported as -91.3%.
Compound C=CCC[C@H](Cc1ccc(F)cc1)C(=O)OC[C@@H](NC(=O)[C@@H](CC=C)CC(=O)N[C@H](CO)Cc1ccccc1)C(C)(C)C has an inhibition of 2.91%.
For O=c1c2ccccc2ncn1/N=C/c1ccccc1, the inhibition was -10.9%.
In the case of O=C(CCCN=C1NS(=O)(=O)c2ccccc21)OCC(=O)c1ccc(F)c(F)c1, the inhibition is reported as -7.91%.
